FBW7 activator: activators of human E3 ligase FBW7; Q969H0; 0.13% of 650,000 active; normalized activity (activation), % at 26.1 µM; AlphaScreen FBW7–phospho-cyclin E peptide binding, activator screen; in the data active = normalized activity above about 1.9%;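 note: purified mutant Fbw7 with reduced substrate affinity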
Target sequence (Q969H0 whole entry, looked up): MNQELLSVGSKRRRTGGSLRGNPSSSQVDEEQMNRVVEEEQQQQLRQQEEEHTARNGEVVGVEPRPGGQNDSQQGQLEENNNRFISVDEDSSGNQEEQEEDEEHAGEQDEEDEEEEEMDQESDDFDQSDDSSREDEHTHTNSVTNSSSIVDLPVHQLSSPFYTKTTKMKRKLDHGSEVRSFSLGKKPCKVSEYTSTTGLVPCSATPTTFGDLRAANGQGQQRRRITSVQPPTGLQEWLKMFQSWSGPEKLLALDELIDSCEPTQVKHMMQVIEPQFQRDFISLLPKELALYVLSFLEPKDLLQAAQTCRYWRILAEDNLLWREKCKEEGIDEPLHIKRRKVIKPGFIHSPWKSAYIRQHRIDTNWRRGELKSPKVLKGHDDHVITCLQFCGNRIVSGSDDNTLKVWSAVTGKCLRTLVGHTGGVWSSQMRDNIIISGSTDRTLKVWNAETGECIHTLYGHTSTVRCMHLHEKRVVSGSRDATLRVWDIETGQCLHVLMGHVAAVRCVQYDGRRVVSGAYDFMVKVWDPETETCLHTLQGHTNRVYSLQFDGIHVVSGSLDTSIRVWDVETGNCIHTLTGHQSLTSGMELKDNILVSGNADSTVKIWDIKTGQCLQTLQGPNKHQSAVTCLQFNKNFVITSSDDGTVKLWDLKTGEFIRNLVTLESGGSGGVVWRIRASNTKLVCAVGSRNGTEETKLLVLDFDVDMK
MITF inh: human MITF inhibition, primary screen | O75030 | AlphaScreen MITF homodimerization, bead proximity signal | inhibition, % at 2.6 µM | 0.91% of 650,000 active | AID 1259374; in the data active = inhibition above about 50%;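 note: 0% = vehicle wells with protein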
TEAD-YAP block: TEAD-YAP interaction inhibition; HEK-TIYL cells, TEAD-Gal4/YAP UAS-luciferase luminescence; 1.4% of 640,000 active; inhibition, % at 9.12 µM; in the data active = inhibition above about 32%;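 note: 0% = median of test compound wells and 100% = reference inhibitor wells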
GPR151 activ: human GPR151 activation. Q8TDV0. activation, % at 11.2 µM. 1% of 650,000 active. PathHunter beta-arrestin GPR151 cells, luminescence; in the data active = activation above about 4.9%;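 note: 0% = median of compound wells and 100% = cells with positive control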
Starred values were filed as active, the others as inactive. Shown are actives, neighbours in structure and some others; about 3.4% of the full set was active somewhere.

SMILES | FBW7 activator | MITF inh | TEAD-YAP block | GPR151 activ
O=C(C1CCCN(Cc2cccc(F)c2)C1)N1CCCCCC1 (stereo not drawn) | 0 | 48 | 5 | 0
COc1cc2nc(CN3CCN(c4ccccc4F)CC3)[nH]c(=O)c2cc1OC | 0 | -6 | 48* | -2
CC1=C(C(=O)Nc2cccc(F)c2)C(c2cccs2)C2=C(CC(C)(C)CC2=O)N1 (stereo not drawn) | 0 | -8 | 58* | 1
c1cnc2ccc(Nc3nc(NCCN4CCOCC4)c4ncn(-c5ccsc5)c4n3)cc2c1 | 0 | 4 | 48* | 0
CC1CCCCN1C(=O)c1ccc(S(=O)(=O)c2cccc(Cl)c2)c([N+](=O)[O-])c1 (stereo not drawn) | 0 | 3 | 38* | 0
CCOC(=O)C1=C(C)NC(SCC(N)=O)=C(C#N)C1c1cccc([N+](=O)[O-])c1 (stereo not drawn) | 0 | 5 | 49* | 0
Cn1c(N/N=C/c2ccccc2)nc2ccccc21 | 0 | 11 | -54 | -1
O=c1/c(=C\c2ccc(O)cc2)sc2nc3ccccc3n12 | 2.0* | 19 | 73* | -10
Cc1cc(C(=O)Nc2cccc(O)c2)ccc1[N+](=O)[O-] | 0 | 15 | -36 | -1
COC(=O)C1=CN(Cc2ccc(Cl)cc2)C=C(C(=O)OC)C1c1ccccc1OC(C)C | 2.1* | -9 | -2 | 0
Cn1c(=O)c2c(SCC(=O)N3CCCc4ccccc43)nc(-c3ccc(F)cc3)nc2n(C)c1=O | 0 | -6 | -4 | -1
c1ccc(Nc2nc3nonc3nc2Nc2ccccc2)cc1 | 0 | 14 | 36* | 0
c1ccc2c(c1)CCN(c1nc3cc4c(cc3s1)OCCO4)C2 | 0 | 4 | 89* | -5
Cc1cccc(NC(=O)CSc2nc3ccc(NC(=O)c4ccccc4C(=O)N4CCCC4)cc3s2)c1C | 0 | 10 | 3 | -1
CCCNc1nc(N2CCCC2CO)nc2c1ncn2CCN1CCCC1=O (stereo not drawn) | 0 | 0 | -4 | 3
CC1=NN(c2ccccc2)C(=O)/C1=C/c1ccc(N2CCCC2)o1 | 0 | 9 | 66* | 4
CC(=O)Nc1cccc(NC(=O)CSc2nc(-c3ccco3)cc(C(F)(F)F)n2)c1 | 0 | 8 | 42* | 2
COC(=O)c1sc2nc3c(c(-c4ccc(C)o4)c2c1N)CCCC3 | 0 | -7 | 5 | 3
O=S(=O)(c1ccc(F)cc1)N1CCc2ccccc21 | 0 | 0 | 5 | 1
Cc1nc(SCc2ccc(OC(C)C)cc2)n[nH]1 | 0 | 15 | 95* | -5
C=CCN(CC=C)Cc1cc(O)c(CN(CC=C)CC=C)cc1O | 0 | 53* | -8 | 0
COc1cc(/C=C2/SC(=Nc3ccccc3)NC2=O)ccc1O | 0 | 1 | 0 | 0
CCOc1ccc(N=Cc2c(C)[nH]n(-c3ccccc3)c2=O)cc1 | 0 | 1 | 0 | 2
Fc1cccc(-c2nc3ccccc3[nH]2)c1 | 0 | 1 | -43 | -5
O=C(Nc1ccc2c(c1)CN(C(=O)C#Cc1ccccc1)CC2)C1CCCO1 (stereo not drawn) | 0 | 5 | 61* | 0
SMILES | FBW7 activator | MITF inh | TEAD-YAP block | GPR151 activ
O=S(=O)(O)c1ccc(N/N=C/C2=C(N3CCOCC3)C(=C\c3ccccc3)/CC2)cc1 | 0 | -5 | 0 | -1
COc1ccccc1/C=C1/SC(=S)N(CCCC(=O)O)C1=O | 0 | -1 | 46* | 1
Fc1cc(-c2ccnc(Nc3ccc(-n4cnc(C(F)(F)F)n4)cc3)n2)cc(N2CCNCC2)c1 | 1 | 9 | 39* | 1
Cc1ccc(S(=O)(=O)N/N=C/c2cc([N+](=O)[O-])ccc2O)cc1[N+](=O)[O-] | 0 | 8 | 0 | 1
Cn1cc(-c2ccc3cnc(Nc4ccc(-n5cnc(N6CCOCC6)n5)cc4)nc3c2Cl)cn1 | 0 | 6 | 56* | 0
Cc1ccc2nc(C(F)(F)F)c(C#N)c(N)c2c1 | 0 | -10 | 45* | -1
CCCC(C)NC(=O)CSc1nnc(Nc2ccc(C)cc2)s1 (stereo not drawn) | 0 | 16 | -7 | 0
COc1cccc(NC(=O)c2ccc(Sc3ccccc3Cl)c([N+](=O)[O-])c2)c1 | 0 | -1 | -3 | 2
CC(/C=N/NC(=O)Cc1ccccc1)=C\c1ccccc1 | 0 | 6 | -19 | 0
Cc1nc(C)c(C(=O)Nc2ccc(C(N)=O)cc2)o1 | 0 | 2 | -10 | 0
COc1cccc(CN2CCN(C(=O)Cn3ccnc3)[C@@H](C)C2)c1 | 0 | -11 | 6 | 1
